GALC G270D up = A Novel Cell-Based Assay to Identify Small Molecules for B -Galactocerebrosidase; 145M-Twi-hGALC-G270D cells (Twitcher mouse brain line with human GALC G270D), HMU-beta-Gal fluorescence, 48 h; Potency, µM (titrated, usually from 57.5 µM), actives largely listed as activators; hit rate 0.1% among 45,000; also: nearly all actives have a fitted effect of over 65% in size
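Fluorescence readout: HMU-β-gal cleavage by mutant GALC (0.1 mM final, citrate/phosphate pH 5.2 with 1 mg/mL taurocholate), stopped with carbonate/bicarbonate plus Triton X-100. Cells: murine Twitcher 145M-Twi expressing human G270D GALC; qHTS for activators.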
FH mod = Identification of activators of human fumarate hydratase by quantitative high-throughput screening. FH coupled MDH/diaphorase resazurin fluorescence, 15 min. Fumarate hydratase, mitochondrial (Homo sapiens), P07954. hit rate 0.22% among 54,000. Potency, µM (series often up to 79.9 µM), usual class: inhibitors; also: the screen sought activators but most active calls are inhibition curves; nearly all actives have a fitted effect of over 45% in size
B2AR arrestin ag = qHTS assay of beta-arrestin-biased ligands of beta2-adrenergic receptor: NCGC Sytravon Library Screen | 44,000 tested, under 10 active | Potency, µM (highest dose often 46.1 µM), hits mostly activators | AID 1347077, 2019 | HTLA Tango cells, beta-arrestin recruitment, luciferase luminescence, 18 h
Target sequence (P07550 whole entry, looked up): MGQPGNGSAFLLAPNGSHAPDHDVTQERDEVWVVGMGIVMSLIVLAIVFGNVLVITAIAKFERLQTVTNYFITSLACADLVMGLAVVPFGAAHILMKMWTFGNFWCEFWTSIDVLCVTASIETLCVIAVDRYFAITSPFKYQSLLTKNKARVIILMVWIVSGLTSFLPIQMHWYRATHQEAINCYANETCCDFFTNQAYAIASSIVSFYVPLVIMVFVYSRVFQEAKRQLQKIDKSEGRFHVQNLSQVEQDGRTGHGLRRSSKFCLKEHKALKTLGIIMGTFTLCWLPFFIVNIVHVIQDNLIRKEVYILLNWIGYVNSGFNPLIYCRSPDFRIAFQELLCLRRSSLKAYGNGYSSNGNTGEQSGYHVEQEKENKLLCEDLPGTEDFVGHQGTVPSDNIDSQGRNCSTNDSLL
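Ligand-induced beta-arrestin recruitment to recombinant beta2-AR is measured via a tTA-driven luciferase reporter in Tango cells after 18 hr compound exposure at 37 degrees C. Concentrations span up to 46 microM.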
GPR32 ag = qHTS for Agonists of Human Resolvin D1 Receptor DRV1; CHO-K1 GPR32 beta-arrestin PathHunter luminescence, 90 min; zero percent set by DMSO-only wells; activation, % at 76.9 µM; hit rate 2.5% among 48,000; AID 1346428, 2018;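 active = activation of at least 60% and not above a set upper limit, about 1 call in 100 departs from these limits; inconclusive = activation of 40% to 60%, or above that upper limit; inactive = activation under 40%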
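Beta-arrestin recruitment read-out: luminescence from complemented beta-Gal in CHO-K1 GPR32 PathHunter cells, measured 1 h after detection reagent at ambient temperature following 90 min compound exposure at 37 °C; DMSO served as basal (EC0) control.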
Large screens that a line does not name were inactive. Shown are actives, neighbours in structure and some others; about 2.8% of the full set was active somewhere. Unless noted, calls follow the shape of the dose curve; as a rule, active = well fitted curve in the direction sought with a large enough effect; inconclusive = small, poorly fitted or top-dose-only effect, or another doubt; inactive = no such curve, though single readings can be large; an effect the other way counts as inactive or inconclusive.

COc1cccc(-c2noc(COc3ccc(C(C)(C)C)cc3)n2)c1	GALC G270D up inconclusive
Cc1ccccc1-c1nnn(CC(=O)Nc2sc3c(c2C#N)CCC(C(C)(C)C)C3)n1 (stereo not drawn)	none
Cc1ccc(C(=O)NCCc2csc(-c3cccc(F)c3)n2)cc1C	GPR32 ag 60.5
O=C(CCS(=O)(=O)c1cccs1)Nc1ccc(C(=O)Nc2cccc(Cl)c2)cc1	GPR32 ag 65
O=C(CSc1nc2cc3ccccc3cc2[nH]1)Nc1ccc(F)cc1	GPR32 ag 65
O=C(O)c1cccc(NC(=O)c2cccc(S(=O)(=O)Nc3cccc(C(=O)O)c3)c2)c1	none
COc1ccc(-c2nnc(SCC(=O)N3CCC(C)CC3)o2)cc1	GPR32 ag 78
O=C(Nc1cccc(C(=O)Nc2ccc(S(=O)(=O)O)c3cc(S(=O)(=O)O)cc(S(=O)(=O)O)c23)c1)Nc1cccc(C(=O)Nc2ccc(S(=O)(=O)O)c3cc(S(=O)(=O)O)cc(S(=O)(=O)O)c23)c1	FH mod 28.2µM (no result: GALC G270D up, B2AR arrestin ag)
CN1CCc2c(sc3c2C(=O)NC(c2ccc(OC(=O)c4ccc(C(C)(C)C)cc4)cc2)N3)C1 (stereo not drawn)	FH mod inconclusive, GPR32 ag 65
COc1ccc2nc3ccc(OC)cc3c(SCCCN)c2c1	none (no result: GALC G270D up, B2AR arrestin ag, GPR32 ag)
CCC(CC)C(=O)Nc1nnc(SCc2cc(=O)c3ccccc3[nH]2)s1	GPR32 ag 99
CCC(C)/C=C(C)/C=C/C1=CC2=C(Cl)C(=O)C(C)(OC(C)=O)C(=O)C2=CN1CCCC(=O)O (stereo not drawn)	none (no result: GALC G270D up, B2AR arrestin ag, GPR32 ag)
OC(CC1c2ccccc2-c2cncn21)C1CCCCC1 (stereo not drawn)	none (no result: GALC G270D up, B2AR arrestin ag, GPR32 ag)
Cc1ccc(F)cc1C(=O)Nc1ccc(C(=O)N2Cc3cccn3Cc3ccccc32)c(Cl)c1	none (no result: GALC G270D up, B2AR arrestin ag, GPR32 ag)
Cc1cc(N2CCN(C)CC2)nc2ccc(NC(=O)Nc3ccccc3Br)cc12	GPR32 ag 103
CCN(CCCNC(=O)CSc1cc(=O)n(CC)c2ccccc12)c1ccccc1	GPR32 ag 117
CCOC(=O)c1c(NC(=O)/C=C/c2ccc(Cl)cc2)sc2c1CCC(C)C2 (stereo not drawn)	GPR32 ag 79
COc1ccccc1-c1cc(C(F)(F)F)nc(S(=O)(=O)CCCC(=O)Nc2cc(OC)c(OC)c(OC)c2)n1	GPR32 ag 81
Cc1nc2c(-c3ccccc3)c(C)nn2c(C)c1CCC(=O)NCc1cccc(Cl)c1	GPR32 ag 62
COc1ccc(C)c2sc(N3CCN(C(=O)c4cccc(F)c4)CC3)nc12	none
Cc1cc(N2CCN(C)CC2)nc2ccc(NC(=O)Nc3cccc(Cl)c3)cc12	GPR32 ag 93
COC(=O)c1c(SC)nc2ccccc2c1OCc1ccc(C)cc1C	FH mod 35µM
CN1CCCN(C(=O)c2cccc(-c3ccc(/C=C4\C(=O)Nc5ccc(Cl)cc54)o3)c2)CC1	none (no result: GALC G270D up, B2AR arrestin ag, GPR32 ag)
COC(=O)CCSCc1ccc(-c2onc(C)c2NC(=O)OC(C)c2ccccc2Cl)cc1 (stereo not drawn)	none (no result: GALC G270D up, B2AR arrestin ag, GPR32 ag)
CC(CO)C1CCC2(C)CC3C(CO)CC(O)C3C(C)(O)C/C=C/12 (stereo not drawn)	none (no result: GALC G270D up, B2AR arrestin ag, GPR32 ag)
COc1ccc(CCNC(=O)c2cc3c(-c4ccc(OC)c(OC)c4)nn(C)c3s2)cc1OC	FH mod 31.6µM
COC(=O)c1cc2sc(Cl)cc2n1Cc1c(C)cc(C)cc1C	none
Cc1nc(-c2cccc(F)c2)sc1CCNC(=O)c1ccc(F)c(F)c1	FH mod inconclusive, GPR32 ag 62.6
Cc1ccc(Cn2ccnc2SCC(=O)Nc2nc3ccccc3s2)cc1	FH mod inconclusive
CCC(C)/C=C(C)/C=C/C1=CC2=C(Cl)C(=O)C(C)(OC(C)=O)C(=O)C2=CN1C(CC(=O)O)C(=O)O (stereo not drawn)	none (no result: GALC G270D up, B2AR arrestin ag, GPR32 ag)
CCCCn1c(NCc2ccc(OC)cc2O)nc2ccccc21	GPR32 ag 70
COc1cc(CCc2cc(NC(=O)c3ccc(N4CC(C)NC(C)C4)cc3)n[nH]2)cc(OC)c1 (stereo not drawn)	none (no result: GALC G270D up, B2AR arrestin ag, GPR32 ag)
COc1ccccc1Oc1ccc(N(Cc2cccnc2)S(=O)(=O)CC(F)(F)F)cc1	none (no result: GALC G270D up, B2AR arrestin ag, GPR32 ag)
COc1ccc(CCNc2ncnc3c2cnn3-c2ccc(F)cc2)cc1	GPR32 ag 66
CCCN1CCC[C@@H](c2cccc(S(C)(=O)=O)c2)C1	none (no result: GALC G270D up, B2AR arrestin ag, GPR32 ag)
CC1=C(CO)C(=O)O[C@@H]([C@@H](C)[C@H]2CC[C@H]3[C@@H]4C[C@H]5O[C@]56[C@@H](O)C=CC(=O)[C@]6(C)[C@H]4CC[C@]23C)C1	none (no result: GALC G270D up, B2AR arrestin ag, GPR32 ag)
COc1ccc(OCC(O)Cn2c(=N)n(CCN3CCCCC3)c3ccccc32)cc1 (stereo not drawn)	none
CCCN(CCC)CC(O)Cn1cc(/C=C/C(=O)c2ccc(OCC)cc2)c2ccccc21 (stereo not drawn)	GALC G270D up 35µM, GPR32 ag inconclusive
CCc1ccc(CNC(=O)CSc2cc(=O)n(CC)c3ccccc23)cc1	GPR32 ag 61
CC(=O)O[C@H]1CC(C)(C)CC2[C@]13CO[C@@]21CCC2[C@@]4(C)CC[C@H](O[C@@H]5OC[C@H](O[C@@H]6O[C@H](CO)[C@@H](O)[C@H](O)[C@H]6O[C@@H]6OC[C@@H](O)[C@H](O)[C@H]6O)[C@H](O)[C@H]5O[C@@H]5O[C@H](CO)[C@@H](O)[C@H](O)[C@H]5O)[C@@](C)(CO)C4CC[C@@]2(C)[C@]1(C)C[C@H]3O (stereo partly drawn)	none (no result: GALC G270D up, B2AR arrestin ag, GPR32 ag)
O=C(Nc1ccccc1F)c1ccc(Cn2nc(N3CCN(c4ccccc4)CC3)ccc2=O)o1	GPR32 ag 90
NC(=NCCCCCCN=C(N)/N=C(\N)Nc1ccc(Cl)cc1)/N=C(\N)Nc1ccc(Cl)cc1	GPR32 ag 86 (no result: B2AR arrestin ag)
O=C(CSc1ncc(CO)n1Cc1ccccc1)Nc1nc2ccccc2s1	GPR32 ag 60.3
O=C(NCCc1csc(-c2cccc(F)c2)n1)c1ccc(Br)o1	GPR32 ag 93.8
